Test results from the supplement of paper PMC11732987, “Enantioselective OTUD7B fragment discovery through chemoproteomics screening and high-throughput optimisation” (Communications Chemistry, 2025).
Values without a mark were called inactive.

How the values were obtained:
Test in all cases: log2 ratio of Biotin-Ahx-Ub-VS probe labelling (fragment/DMSO); higher = less target engagement (more negative = stronger competition), active = hit call of the paper (q ≤ 0.05, log2 ratio ≤ -1)
Conditions in all cases: compound concentration: 200 uM; treatment time: 3 h
ALG13 = molecular target: T1, ALG13 (UniProt Q9NP73)
T1 sequence (whole entry): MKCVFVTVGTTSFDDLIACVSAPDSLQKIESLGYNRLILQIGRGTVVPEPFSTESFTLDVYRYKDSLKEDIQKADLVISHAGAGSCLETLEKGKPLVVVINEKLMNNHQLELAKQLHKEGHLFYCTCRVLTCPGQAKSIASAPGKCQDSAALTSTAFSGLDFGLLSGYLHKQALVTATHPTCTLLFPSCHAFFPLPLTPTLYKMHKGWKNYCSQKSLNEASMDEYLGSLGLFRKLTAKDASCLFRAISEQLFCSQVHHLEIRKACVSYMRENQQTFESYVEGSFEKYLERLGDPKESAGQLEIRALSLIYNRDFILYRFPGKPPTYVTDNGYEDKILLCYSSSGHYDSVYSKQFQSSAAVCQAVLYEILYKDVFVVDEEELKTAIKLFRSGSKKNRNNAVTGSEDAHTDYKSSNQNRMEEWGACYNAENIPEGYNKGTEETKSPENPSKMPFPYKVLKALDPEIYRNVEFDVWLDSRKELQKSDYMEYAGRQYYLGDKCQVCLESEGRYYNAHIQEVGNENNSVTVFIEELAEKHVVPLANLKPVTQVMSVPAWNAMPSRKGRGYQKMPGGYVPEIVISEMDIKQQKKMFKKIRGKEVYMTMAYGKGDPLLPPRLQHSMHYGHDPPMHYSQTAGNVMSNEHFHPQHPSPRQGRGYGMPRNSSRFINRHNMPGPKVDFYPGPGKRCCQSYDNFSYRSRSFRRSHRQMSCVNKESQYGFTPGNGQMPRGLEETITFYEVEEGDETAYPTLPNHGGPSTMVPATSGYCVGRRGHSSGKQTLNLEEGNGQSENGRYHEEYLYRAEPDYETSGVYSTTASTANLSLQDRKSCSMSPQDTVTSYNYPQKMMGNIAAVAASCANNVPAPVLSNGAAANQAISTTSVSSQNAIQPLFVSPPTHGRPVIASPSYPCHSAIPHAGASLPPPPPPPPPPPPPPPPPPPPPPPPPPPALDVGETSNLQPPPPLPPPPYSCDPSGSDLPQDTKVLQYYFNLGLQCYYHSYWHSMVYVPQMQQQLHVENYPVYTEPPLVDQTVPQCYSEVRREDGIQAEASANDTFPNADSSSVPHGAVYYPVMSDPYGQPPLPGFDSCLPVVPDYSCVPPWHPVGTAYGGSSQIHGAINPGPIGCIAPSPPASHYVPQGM
In short: (§1)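 The table lists average log2 ratios of fragment over vehicle, from an unpaired t-test on global-median-normalised Spectronaut label-free quantities. Proteins with ≥2 unique peptides were used. Samples were HEK293T lysate (495 µg) treated in triplicate with fragment at 200 µM or vehicle for 3 h, then with Biotin-Ahx-Ub-VS (0.5 µM final) for 1 h, with labelled DUBs NeutrAvidin-enriched and run by diaPASEF LC-MS/MS.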

ATXN3 = ATXN3 (UniProt P54252)
Chain of ATXN3 (P54252 whole entry): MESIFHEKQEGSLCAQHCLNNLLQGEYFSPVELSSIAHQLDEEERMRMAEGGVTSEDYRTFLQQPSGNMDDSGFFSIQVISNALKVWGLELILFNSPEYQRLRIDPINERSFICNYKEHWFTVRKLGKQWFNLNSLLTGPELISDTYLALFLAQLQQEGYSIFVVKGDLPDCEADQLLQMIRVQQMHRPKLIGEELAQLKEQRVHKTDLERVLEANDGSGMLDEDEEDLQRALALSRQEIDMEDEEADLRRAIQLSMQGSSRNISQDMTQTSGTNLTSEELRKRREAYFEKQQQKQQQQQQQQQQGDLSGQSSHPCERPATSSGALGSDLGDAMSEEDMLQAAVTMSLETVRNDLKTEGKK
In short: as §1

BAP1 = molecular target: T2, BAP1 (UniProt Q92560)
T2 sequence (whole entry): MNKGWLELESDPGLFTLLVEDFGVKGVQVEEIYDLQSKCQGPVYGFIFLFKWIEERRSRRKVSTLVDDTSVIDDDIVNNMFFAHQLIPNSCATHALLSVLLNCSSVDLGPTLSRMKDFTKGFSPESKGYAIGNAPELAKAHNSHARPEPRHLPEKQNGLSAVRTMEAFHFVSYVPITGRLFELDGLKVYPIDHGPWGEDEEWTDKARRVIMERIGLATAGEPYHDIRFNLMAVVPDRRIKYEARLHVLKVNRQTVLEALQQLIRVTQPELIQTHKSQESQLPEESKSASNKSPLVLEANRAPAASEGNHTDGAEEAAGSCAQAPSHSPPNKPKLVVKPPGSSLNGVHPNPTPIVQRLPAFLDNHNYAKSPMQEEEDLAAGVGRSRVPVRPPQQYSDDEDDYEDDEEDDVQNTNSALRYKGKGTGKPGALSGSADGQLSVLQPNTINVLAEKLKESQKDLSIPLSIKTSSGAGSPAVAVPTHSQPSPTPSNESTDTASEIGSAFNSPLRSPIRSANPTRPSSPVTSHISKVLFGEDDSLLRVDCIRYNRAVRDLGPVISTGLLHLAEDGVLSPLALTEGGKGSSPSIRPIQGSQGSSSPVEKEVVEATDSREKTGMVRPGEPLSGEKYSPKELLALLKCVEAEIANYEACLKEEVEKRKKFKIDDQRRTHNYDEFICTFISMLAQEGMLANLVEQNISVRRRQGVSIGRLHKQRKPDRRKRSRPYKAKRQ
In short: as §1

EIF3F = EIF3F (UniProt O00303)
Chain of EIF3F (O00303 whole entry): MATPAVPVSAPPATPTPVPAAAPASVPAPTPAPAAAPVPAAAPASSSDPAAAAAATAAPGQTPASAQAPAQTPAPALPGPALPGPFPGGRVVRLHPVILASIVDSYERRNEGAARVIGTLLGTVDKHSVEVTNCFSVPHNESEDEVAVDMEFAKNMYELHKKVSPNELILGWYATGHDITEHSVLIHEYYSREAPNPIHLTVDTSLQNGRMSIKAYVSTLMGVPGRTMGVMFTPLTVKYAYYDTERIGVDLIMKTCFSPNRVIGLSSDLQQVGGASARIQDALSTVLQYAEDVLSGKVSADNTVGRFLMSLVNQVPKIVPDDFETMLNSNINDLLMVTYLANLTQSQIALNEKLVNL
In short: as §1

EIF3H = EIF3H (UniProt O15372)
Chain of EIF3H (O15372 whole entry): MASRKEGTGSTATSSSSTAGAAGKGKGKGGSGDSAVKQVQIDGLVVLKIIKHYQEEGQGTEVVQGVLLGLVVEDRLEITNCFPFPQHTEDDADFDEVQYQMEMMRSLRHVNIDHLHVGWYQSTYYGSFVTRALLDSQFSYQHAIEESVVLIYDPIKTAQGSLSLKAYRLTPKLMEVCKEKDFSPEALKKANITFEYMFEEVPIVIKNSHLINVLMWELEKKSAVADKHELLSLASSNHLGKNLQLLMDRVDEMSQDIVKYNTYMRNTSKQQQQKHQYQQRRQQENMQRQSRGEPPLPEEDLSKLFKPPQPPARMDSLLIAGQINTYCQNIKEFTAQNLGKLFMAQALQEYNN
In short: as §1

FAM105A = molecular target: T3, FAM105A (UniProt Q9NUU6)
T3 sequence (whole entry): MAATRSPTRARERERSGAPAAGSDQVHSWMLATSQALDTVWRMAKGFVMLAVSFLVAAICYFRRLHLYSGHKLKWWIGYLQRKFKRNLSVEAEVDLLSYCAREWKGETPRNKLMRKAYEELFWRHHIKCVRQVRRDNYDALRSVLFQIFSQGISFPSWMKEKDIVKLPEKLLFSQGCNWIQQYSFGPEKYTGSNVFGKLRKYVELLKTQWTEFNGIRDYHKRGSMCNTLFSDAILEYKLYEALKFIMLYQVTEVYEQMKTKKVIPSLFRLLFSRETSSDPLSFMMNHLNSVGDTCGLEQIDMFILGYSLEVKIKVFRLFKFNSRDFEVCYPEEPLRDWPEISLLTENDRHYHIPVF
In short: as §1

OTUB1 = OTUB1 (UniProt Q96FW1)
Chain of OTUB1 (Q96FW1 whole entry): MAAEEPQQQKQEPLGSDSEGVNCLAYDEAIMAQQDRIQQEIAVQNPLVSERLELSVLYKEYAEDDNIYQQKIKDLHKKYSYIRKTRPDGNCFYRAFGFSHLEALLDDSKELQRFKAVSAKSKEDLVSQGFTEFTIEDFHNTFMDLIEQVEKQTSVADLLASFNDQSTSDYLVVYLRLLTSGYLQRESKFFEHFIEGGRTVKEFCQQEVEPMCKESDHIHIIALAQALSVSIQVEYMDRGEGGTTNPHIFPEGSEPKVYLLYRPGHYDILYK
In short: as §1

OTUD4 = molecular target: T4, OTUD4 (UniProt Q01804)
T4 sequence (whole entry): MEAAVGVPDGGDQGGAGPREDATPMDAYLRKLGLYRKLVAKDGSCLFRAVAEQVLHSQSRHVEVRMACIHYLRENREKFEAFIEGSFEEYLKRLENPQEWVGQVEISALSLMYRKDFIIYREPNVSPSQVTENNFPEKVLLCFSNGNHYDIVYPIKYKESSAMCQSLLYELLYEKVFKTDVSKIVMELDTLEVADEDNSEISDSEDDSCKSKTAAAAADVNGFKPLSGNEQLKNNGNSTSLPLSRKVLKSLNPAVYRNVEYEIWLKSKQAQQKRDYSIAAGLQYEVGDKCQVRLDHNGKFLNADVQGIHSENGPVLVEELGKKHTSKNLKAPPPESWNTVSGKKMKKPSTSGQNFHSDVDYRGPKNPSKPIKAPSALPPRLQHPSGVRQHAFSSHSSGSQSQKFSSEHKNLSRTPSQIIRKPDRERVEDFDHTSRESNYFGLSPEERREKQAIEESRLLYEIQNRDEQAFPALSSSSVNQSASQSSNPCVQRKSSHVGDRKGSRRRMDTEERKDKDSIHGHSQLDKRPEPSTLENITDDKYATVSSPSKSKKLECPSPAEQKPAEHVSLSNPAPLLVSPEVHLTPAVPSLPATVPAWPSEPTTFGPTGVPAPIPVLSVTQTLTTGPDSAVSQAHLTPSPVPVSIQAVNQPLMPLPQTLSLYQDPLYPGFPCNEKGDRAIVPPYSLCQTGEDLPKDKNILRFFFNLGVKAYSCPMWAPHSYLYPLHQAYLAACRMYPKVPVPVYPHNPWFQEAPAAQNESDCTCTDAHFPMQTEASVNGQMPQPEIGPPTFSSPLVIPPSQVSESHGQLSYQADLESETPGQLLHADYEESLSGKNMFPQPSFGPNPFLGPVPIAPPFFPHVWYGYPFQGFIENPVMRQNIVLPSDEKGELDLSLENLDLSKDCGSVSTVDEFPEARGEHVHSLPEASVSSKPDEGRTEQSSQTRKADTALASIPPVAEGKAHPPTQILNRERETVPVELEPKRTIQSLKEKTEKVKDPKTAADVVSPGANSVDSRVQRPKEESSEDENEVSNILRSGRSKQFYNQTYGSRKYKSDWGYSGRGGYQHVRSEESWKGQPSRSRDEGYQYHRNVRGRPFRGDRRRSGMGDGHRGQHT
In short: as §1

OTUD5 = molecular target: T5, OTUD5 (UniProt Q96G74)
T5 sequence (whole entry): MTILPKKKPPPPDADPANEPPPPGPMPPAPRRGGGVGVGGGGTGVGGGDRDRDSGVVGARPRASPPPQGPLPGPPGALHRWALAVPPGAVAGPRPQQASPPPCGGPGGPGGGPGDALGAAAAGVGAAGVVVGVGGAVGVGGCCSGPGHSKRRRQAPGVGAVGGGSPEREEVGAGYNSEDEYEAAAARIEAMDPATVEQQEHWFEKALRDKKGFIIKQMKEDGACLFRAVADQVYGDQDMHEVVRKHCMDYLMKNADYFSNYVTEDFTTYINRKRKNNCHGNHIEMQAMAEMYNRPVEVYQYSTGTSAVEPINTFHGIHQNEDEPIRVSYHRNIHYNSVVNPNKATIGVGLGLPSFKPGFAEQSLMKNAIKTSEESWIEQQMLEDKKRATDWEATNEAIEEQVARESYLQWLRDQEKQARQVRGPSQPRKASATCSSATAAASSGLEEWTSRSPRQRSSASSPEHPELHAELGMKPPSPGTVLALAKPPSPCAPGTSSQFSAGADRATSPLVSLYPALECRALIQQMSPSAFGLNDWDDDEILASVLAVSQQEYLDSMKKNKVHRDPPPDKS
In short: as §1

| Compound | log2 ratio of Biotin-Ahx-Ub-VS probe labelling (ALG13) | log2 ratio of Biotin-Ahx-Ub-VS probe labelling (ATXN3) | log2 ratio of Biotin-Ahx-Ub-VS probe labelling (BAP1) | log2 ratio of Biotin-Ahx-Ub-VS probe labelling (EIF3F) | log2 ratio of Biotin-Ahx-Ub-VS probe labelling (EIF3H) | log2 ratio of Biotin-Ahx-Ub-VS probe labelling (FAM105A) | log2 ratio of Biotin-Ahx-Ub-VS probe labelling (OTUB1) | log2 ratio of Biotin-Ahx-Ub-VS probe labelling (OTUD4) | log2 ratio of Biotin-Ahx-Ub-VS probe labelling (OTUD5) |
| --- | --- | --- | --- | --- | --- | --- | --- | --- | --- |
| C[C@H]1CN(C(=O)CCl)CCN1C(=O)c1cnn(C)c1.Cl | 0.134 | -0.631 | -0.356 | 0.132 | 0.0411 | 0.375 | -0.204 | -0.236 | -0.326 |
| O=C(CCl)N1CC2(CCOCC2)C1 | -0.597 | -0.356 | -0.382 | 0.0073 | 0.061 | -0.00776 | -0.183 | -0.122 | -0.493 |
| Cl.Cn1ncc2c1CCCC2NC(=O)CCl (stereo unspecified) | 0.35 | -0.16 | -0.894 | -0.378 | 0.457 | 0.0219 | -0.186 | -1.75 (active) | -0.0276 |
| Cc1nc(CNC(=O)CCl)c2ccccn12.Cl | -0.085 | -0.101 | -0.847 | -0.26 | 0.233 | -0.142 | -0.107 | -0.199 | -0.159 |
